Source: PubChem (National Center for Advancing Translational Sciences (NCATS))
Hits are enriched below; roughly 21% of the tested compounds scored in any of these assays.
Shiga inhibitor: A qHTS for Small Molecule Inhibitors of Shiga Toxin; Vero cells, Shiga toxin protein synthesis inhibition reporter; inhibition, % at 38.7 µM; 290,000 compounds, 9.2% hits; in the data active means inhibition mostly above about 28%, no sharp cut-off; inactive means mostly below about 43%; further: 0% is about no effect
CHX counter: Cycloheximide Counterscreen for Small Molecule Inhibitors of Shiga Toxin | cell reporter, cycloheximide protein synthesis inhibition counterscreen | max response, % | 300,000 compounds, 12% hits | AID 2314, 2010; in the data active means max response mostly above about 13%, no sharp cut-off; inactive means mostly below about 14%; further: read at 38.3 µM for the half of the compounds with a filed dose; 0% is about no effect
Pf growth 96h: Primary qHTS for delayed death inhibitors of the malarial parasite plastid, 96 hour incubation. P. falciparum luciferase reporter growth, 96 h. Potency, µM (series often up to 28.7 µM), for inactives: top-dose activity change, negative = inhibition, usual class: inhibitors. 320,000 compounds, 6.9% hits. AID 504834, 2011; active means well fitted inhibition curve with a large enough effect; inconclusive means small, poorly fitted or top-dose-only effect, or another doubt; inactive means no such curve, though single readings can be large or run the other way; further: potency means the concentration at half of the fitted maximal effect; on the % scale 0 is the no-effect control and ±100 the full control effect
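P. falciparum expressing integrated firefly luciferase grown in erythrocytes (2% hematocrit, 0.05% parasitemia final) with compounds for 96 hours at 37 C, 5% CO2. Growth inhibition read as loss of luminescence after adding luciferase detection reagent.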
SARS PLP yeast: qHTS of Yeast-based Assay for SARS-CoV PLP. S. cerevisiae expressing SARS-CoV PLpro, growth rescue. Potency, µM (highest dose often 32.9 µM), for the others: at the highest dose activity, positive = growth rescue, hits mostly activators. 330,000 compounds, 0.19% hits; further: potency means the concentration at half of the fitted maximal effect; 0% is about no effect; nearly all actives have a fitted effect of over 55% in size
Pf growth 48h: Primary qHTS for delayed death inhibitors of the malarial parasite plastid, 48 hour incubation; P. falciparum luciferase growth in erythrocytes, 48 h; Potency, µM (series often up to 28.7 µM), without a hit: at the top dose activity change, negative = inhibition, most hits filed as inhibitors; 310,000 compounds, 5.9% hits; active means well fitted inhibition curve with a large enough effect; inconclusive means small, poorly fitted or top-dose-only effect, or another doubt; inactive means no such curve, though single readings can be large or run the other way; further: potency means the concentration at half of the fitted maximal effect; on the % scale 0 is the no-effect control and ±100 the full control effect
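Parasite viability was followed by luminescence of a genomically integrated firefly luciferase. Cultures held 0.1% parasitemia at 2% hematocrit (final), incubated under 5% CO2 at 37 C.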
NS1 function inh: qHTS Assay for Inhibitors of Influenza NS1 Protein Function; Potency, µM (series often up to 46.1 µM), inactives show at the top dose activity, positive = more growth; 270,000 compounds, 0.4% hits; AID 2326, 2010; further: potency means the concentration at half of the fitted maximal effect; actives are rising curves; nearly all actives have a fitted effect of over 50% in size
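A cell-based growth assay was used: compounds that relieve NS1-induced slow growth of budding yeast raise OD600. Assay medium was yeast nitrogen base with ammonium sulphate and -URA supplement, pH 6.0, with 2% galactose.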
* = called active by the depositor. Unless noted, the call rests on the fitted dose curve.

`O=C(COC(=O)c1cc(S(=O)(=O)N2CCOCC2)ccc1O)NCc1ccc2c(c1)OCO2` gave Pf growth 96h -19%, SARS PLP yeast -2% and Pf growth 48h inconclusive.
CCC(C)[C@H](NC(=O)[C@H](Cc1ccccc1)n1c(=O)[nH]c2ccccc2c1=O)C(=O)NCC1CCC(C(=O)O)CC1 (some centres undefined) was read as Shiga inhibitor -13, CHX counter -2, Pf growth 96h 13µM*, SARS PLP yeast -2%, Pf growth 48h -17% and NS1 function inh 5%.
`C/C(CCN1CCCCc2nc(C)c(C)cc21)=N\O[C@H](C)c1cn([C@H](CO)Cc2ccccc2)nn1` gave Shiga inhibitor -19, CHX counter -2, Pf growth 96h inconclusive, SARS PLP yeast -6%, Pf growth 48h inconclusive and NS1 function inh -23%.
`CCCCCN(C(=O)CCC(=O)OCc1ccc(C(C)C)cc1)c1c(N)n(CCCC)c(=O)[nH]c1=O` gave Pf growth 96h 10µM*, SARS PLP yeast 0% and Pf growth 48h 36%.
Screening COc1ccc(-n2nc(C(=O)NCC(=O)NCc3ccc(F)cc3)c3ccccc3c2=O)c(OC)c1 returned Shiga inhibitor -9, CHX counter 1, Pf growth 96h 10µM*, SARS PLP yeast 3%, Pf growth 48h 8% and NS1 function inh 3%.
`O=C(N/N=C/C(Cl)=C/c1ccccc1)c1ccncc1` gave Shiga inhibitor 3, CHX counter 14, Pf growth 96h inconclusive, SARS PLP yeast -3%, Pf growth 48h inconclusive and NS1 function inh -1%.
Screening O=C(Nc1nnc(C2CC2)s1)c1ccncc1 returned Shiga inhibitor 15, CHX counter 14, Pf growth 96h 35%, SARS PLP yeast -1%, Pf growth 48h 25% and NS1 function inh 4%.
For COc1ccc(O)c(/C=N/c2nc3ccccc3n2C)c1 the results were Shiga inhibitor -3, CHX counter 1, Pf growth 96h inconclusive, SARS PLP yeast 6%, Pf growth 48h 6% and NS1 function inh 21%.
For COCC(C)OC(=O)/C(C#N)=C\c1coc2ccc(C)cc2c1=O (centres undefined) the results were Shiga inhibitor 14, CHX counter 7, Pf growth 96h 26%, SARS PLP yeast -12%, Pf growth 48h 77% and NS1 function inh -52%.
For C=CCNC(=S)NNC(=O)c1ccc(OCCC)cc1 the results were Shiga inhibitor 16, CHX counter 0, Pf growth 96h inconclusive, SARS PLP yeast 23%, Pf growth 48h 6% and NS1 function inh 10%.
For COc1ccc(OC)c(S(=O)(=O)N2CCCCC2C(=O)N2CCN(c3ccccn3)CC2)c1 (centres undefined) the results were Shiga inhibitor -14, CHX counter -2, Pf growth 96h 25%, SARS PLP yeast 19%, Pf growth 48h 12µM* and NS1 function inh -5%.
CC(=O)c1ccc(S(=O)(=O)N2CCN(c3nc(-c4cccnc4)nc4ccccc34)CC2)cc1 was read as Pf growth 96h inconclusive, SARS PLP yeast -5% and Pf growth 48h 8.3µM*.
For Cc1ccccc1OCC(O)CNC1CCC(NCC(O)COc2ccccc2C)CC1 (centres undefined) the results were Shiga inhibitor -22, CHX counter -12, Pf growth 96h 3.7µM*, SARS PLP yeast 1%, Pf growth 48h 0.93µM* and NS1 function inh 1%.
CCc1nnc(NC(=O)OCc2ccccc2)s1 was read as Shiga inhibitor 60*, CHX counter 20*, Pf growth 96h -8%, SARS PLP yeast -10%, Pf growth 48h 44% and NS1 function inh 6%.
`CCN(C(=O)COc1cccc2cccnc12)C1CCS(=O)(=O)C1` (centres undefined) gave Shiga inhibitor -2, CHX counter 1, Pf growth 96h 10%, SARS PLP yeast 4% and Pf growth 48h 20%.
COc1cccc(C(=O)CC(=O)C(=O)Nc2cc(Cl)c(OC)cc2OC)c1 was read as Shiga inhibitor -4, CHX counter -4, Pf growth 96h -23%, SARS PLP yeast -4% and Pf growth 48h -5%.
Screening CCN1C(=O)[C@H]2[C@@H](c3ccc(-c4ccccc4)cc3)N[C@@](CC(C)C)(C(=O)OC)[C@H]2C1=O returned Pf growth 96h 9.3µM*, SARS PLP yeast 2% and Pf growth 48h 8.3µM*.
Screening COC(=O)CN(c1cccc(F)c1)S(C)(=O)=O returned Shiga inhibitor -8, CHX counter -1, SARS PLP yeast 4%, Pf growth 48h 2% and NS1 function inh 3%.
Screening O=C(C1CC1)N1CCc2cc(S(=O)(=O)NCc3ccccc3)ccc21 returned Shiga inhibitor 6, CHX counter 14*, Pf growth 96h inconclusive, SARS PLP yeast 2%, Pf growth 48h 36% and NS1 function inh 0%.
`O=C(COc1ccc(F)cc1)N1CCC(c2ccccc2)C1` (centres undefined) gave Shiga inhibitor 58*, CHX counter 43*, Pf growth 96h inconclusive, SARS PLP yeast -19%, Pf growth 48h 157% and NS1 function inh -8%.
Cc1ccc(-c2noc(CSc3ccccc3)n2)cc1 was read as Shiga inhibitor 77*, CHX counter 33*, Pf growth 96h 82%, SARS PLP yeast -10% and NS1 function inh 1%.
Screening O=C(O)c1cn(CCOc2ccccc2Cl)c2ccccc12 returned Shiga inhibitor 50*, CHX counter 38*, Pf growth 96h 114%, SARS PLP yeast 2% and Pf growth 48h 246%.
Screening N#Cc1ccc(Oc2cccc3cccnc23)c([N+](=O)[O-])c1 returned Shiga inhibitor 25, CHX counter -1, Pf growth 96h 5%, SARS PLP yeast -1%, Pf growth 48h 12% and NS1 function inh 2%.
For COc1ccc(C(=O)NC(Cn2ccnc2)C(C)(C)C)cc1OC1CCN(C(C)C)CC1 (centres undefined) the results were Shiga inhibitor 7, CHX counter 1, Pf growth 96h -56%, SARS PLP yeast 1%, Pf growth 48h -6% and NS1 function inh 10%.
COC(=O)c1sc2ccccc2c1NC(=O)c1ccc(S(=O)(=O)N2CCCCC2C)cc1 (centres undefined) was read as Shiga inhibitor -16, CHX counter -4, Pf growth 96h 13µM*, SARS PLP yeast 23%, Pf growth 48h 15µM* and NS1 function inh 11%.
Screening CN1C(c2ccccc2)CC(=NO)CC1c1ccccc1 (centres undefined) returned Shiga inhibitor 19, CHX counter -3, Pf growth 96h inconclusive, SARS PLP yeast -10%, Pf growth 48h -9% and NS1 function inh -23%.
